# Vaccinia Venus: vaccinia inhibition (Venus reporter); Vaccinia virus Venus reporter expression, fluorescence; Potency, µM (doses to about 36.5 µM), for inactives: at the highest dose activity change, negative = inhibition, usual class: inhibitors; 0.46% of 330,000 active; AID 720580; calls by dose curve; tested in A549 cells; further: nearly all actives have a fitted effect of over 30% in size
# Giardia FBPA inh-1: blocks Giardia fructose-bisphosphate aldolase activity; A8B2U2; purified Giardia FBPA; Potency, µM (doses to about 59.6 µM), without a hit: top-dose activity, negative = inhibition, actives largely listed as inhibitors; 0.71% of 290,000 active; AID 2451; further: nearly all actives have a fitted effect of over 55% in size
# Target sequence (A8B2U2 whole entry, looked up): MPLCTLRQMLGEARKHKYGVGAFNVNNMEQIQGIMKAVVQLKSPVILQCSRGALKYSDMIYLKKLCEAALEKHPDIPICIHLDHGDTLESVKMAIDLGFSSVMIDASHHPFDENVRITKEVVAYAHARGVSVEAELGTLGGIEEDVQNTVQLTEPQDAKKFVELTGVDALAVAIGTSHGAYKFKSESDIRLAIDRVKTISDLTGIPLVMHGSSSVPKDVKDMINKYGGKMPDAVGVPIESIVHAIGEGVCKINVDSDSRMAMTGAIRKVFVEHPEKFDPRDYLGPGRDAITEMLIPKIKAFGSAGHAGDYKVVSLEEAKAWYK
#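 Giardia FBPA (40 nM reagent) was preincubated 10 min at RT with compound (up to 57.5 uM final), then substrate plus GAPDH/TPI/NAD/arsenate coupling system with diaphorase/resazurin was added; resorufin fluorescence (525/598 nm) was read after 20 min.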
# FMDV antiviral: blocks foot and mouth disease virus. FMDV antiviral cell-based qHTS. 1.2% of 410,000 active. Potency, µM (titrated, usually from 57.9 µM), for inactives: at the top dose activity change, negative = inhibition, most hits filed as inhibitors; calls by dose curve; tested in HEK293T cells; further: read-out not given here; nearly all actives have a fitted effect of over 45% in size
# VACV mCherry inh: inhibitors of vaccinia virus infection (mCherry reporter signal). 0.63% of 310,000 active. Vaccinia virus mCherry reporter infection, fluorescence. Potency, µM (series often up to 36.5 µM), for the others: at the highest dose activity change, negative = inhibition, usual class: inhibitors; calls by dose curve; tested in A549 cells; further: nearly all actives have a fitted effect of over 35% in size
# Giardia growth: inhibitors of Giardia lamblia growth; shares compounds with Giardia FBPA inh-1; Giardia lamblia trophozoite growth inhibition; Potency, µM (series often up to 57.5 µM), inactives show top-dose activity change, negative = inhibition, most hits filed as inhibitors; 5% of 1,500 active;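 further: trophozoites exposed to compound for 48 h at 37 °C; nearly all actives have a fitted effect of over 70% in size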
# Mammal cell tox: toxic to mammalian cells in Giardia aldolase counter-screen; AID 2786; 4% of 1,500 active; Potency, µM (titrated, usually from 57.5 µM), for inactives: at the top dose viability change, negative = toxicity, actives largely listed as inhibitors; shares compounds with Giardia FBPA inh-1; mammalian cell viability counter-screen, qHTS;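 further: Chinese hamster ovary cells used as mammalian cytotoxicity surrogate; viability measured as cellular ATP by luminescence; compound exposure lasted 48 h before reading; nearly all actives have a fitted effect of over 60% in size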
# Giardia FBPA inh-2: confirmation of Giardia fructose-bisphosphate aldolase inhibitors. Potency, µM (titrated, usually from 57.5 µM), without a hit: top-dose activity change, negative = inhibition, hits mostly inhibitors. 5% of 1,500 active. purified Giardia aldolase enzyme activity, qHTS. shares compounds with Giardia FBPA inh-1; further: nearly all actives have a fitted effect of over 45% in size
# Rabbit FBPA inh: blocks rabbit muscle aldolase in Giardia aldolase selectivity test; Potency, µM (doses to about 57.5 µM), without a hit: at the top dose activity, negative = inhibition, hits mostly inhibitors; AID 2794; 4% of 1,500 active; Rabbit muscle FBPA enzyme inhibition, selectivity counter-screen; shares compounds with Giardia FBPA inh-1; further: nearly all actives have a fitted effect of over 60% in size
# Target sequence (P00883 whole entry, looked up): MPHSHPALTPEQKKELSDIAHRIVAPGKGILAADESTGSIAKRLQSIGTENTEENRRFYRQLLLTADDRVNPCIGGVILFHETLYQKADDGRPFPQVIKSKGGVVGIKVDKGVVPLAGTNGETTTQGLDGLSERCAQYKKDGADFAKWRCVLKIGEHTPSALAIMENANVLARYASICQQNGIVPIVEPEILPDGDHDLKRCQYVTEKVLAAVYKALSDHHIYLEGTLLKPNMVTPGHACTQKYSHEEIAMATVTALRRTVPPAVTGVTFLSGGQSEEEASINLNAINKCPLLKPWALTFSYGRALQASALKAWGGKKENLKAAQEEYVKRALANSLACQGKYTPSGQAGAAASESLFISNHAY
# GAPDH coupling: counter-screen for Giardia aldolase inhibitors: GAPDH coupling enzyme | 6% of 1,500 active | Potency, µM (top dose mostly 57.5 µM), without a hit: at the highest dose activity change, negative = inhibition, most hits filed as inhibitors | shares compounds with Giardia FBPA inh-1 | GAPDH coupling enzyme counterscreen, biochemical, qHTS; further: nearly all actives have a fitted effect of over 55% in size
# * hit, by the source's call; i = inactive; ? = inconclusive; · = no result given; [ ] = dose if it differs, or a comment. Compounds with a hit are over-represented: about 2.2% of the library has one in this group of screens. Unless noted, the call rests on the fitted dose curve; in most records, active means well fitted curve in the direction sought with a large enough effect; inconclusive means small, poorly fitted or top-dose-only effect, or another doubt; inactive means no such curve, though single readings can be large; an effect the other way counts as inactive or inconclusive. On the % scale 0 is the no-effect control and ±100 the full control effect; potency means the concentration at half of the fitted maximal effect.
SMILES,Vaccinia Venus,Giardia FBPA inh-1,FMDV antiviral,VACV mCherry inh,Giardia growth,Mammal cell tox,Giardia FBPA inh-2,Rabbit FBPA inh,GAPDH coupling
C/C(CC(=O)NC(C)(C)C)=N\NC(=O)c1ccccc1N,-5%,-8%,56%,-12%,·,·,·,·,·
Cc1nnc(SCC2=C(C(=O)O)N3C(=O)C(NC(=O)Cn4nc(C(F)F)cc4C)C3SC2)s1 (configuration not stated),-6%,14µM*,2%,-26%,7%[10.4 µM],7%,-6%,1%,-1%
S=c1[nH]nc(-c2ccccn2)n1/N=C/c1c(Cl)cccc1Cl,-4%,6.3µM*,-20%,-2%,-9%[38.3 µM],6%,-5%,-9%,-3%
Cc1c(NN=C(C#N)C#N)c(=O)n(-c2ccccc2)n1C,5%,25µM*,14µM*,3%,17%,21%,1%,2%,5%
N#CCCN(CCC#N)S(=O)(=O)c1ccc(C(=O)Nc2nnc(C3=COCCO3)o2)cc1,·,16µM*,2%,·,?,15%,5%,16%,2%
Cc1c(C(=O)NCCc2cccnc2)cnn1-c1nccc(-c2ccccc2F)n1,-28%,·,12%,-20%,·,·,·,·,·
CCCN1CCN(c2ncnc3scc(C4COc5ccccc5O4)c23)CC1 (configuration not stated),-11%,12%,?,-9%,·,·,·,·,·
CSc1ccc(CNc2ncc(-c3cccc([N+](=O)[O-])c3)n2C)cc1,·,20µM*,-23%,·,?,-9%,-3%,-3%,7%
COc1ccc(NC(=O)c2cc(N3C(=O)C4C5CCC(C5)C4C3=O)ccc2Cl)c(OC)c1 (configuration not stated),-9%,0%,4%,i,·,·,·,·,·
Nc1nnc(-c2ccco2)s1,-11%,6.3µM*,·,i,5%,-14%,1%,4%,1%
O=C(CSCc1ccccc1)N/N=C/c1ccccc1OCc1ccccc1,-10%,6%,·,-6%,·,·,·,·,·
Cc1ccc(C(=O)NNC(=S)NC(=O)c2ccccc2)cc1,?,·,-8%,?,·,·,·,·,·
NC(=S)NNc1c(F)c(F)c(F)c(F)c1F,3%,16µM*,-5%,-2%,-1%[10.4 µM],-12%,-11%,5%,1%
Nc1c(C(=O)N2CCOCC2)sc2nc3c(cc12)CCC3,-12%,-4%,21%,-9%,·,·,·,·,·
Cc1cc(C)cc(CN2CCOc3ccc(CN4CCC(O)(c5cccnc5)CC4)cc3C2)c1,-9%,·,-19%,-2%,·,·,·,·,·
CCC(CO)Oc1cc(NCc2ccc(O)cc2)c2ncn(C(C)C)c2c1 (configuration not stated),-3%,·,-3%,?,·,·,·,·,·
O=C(Nc1nnc(C2=COCCO2)o1)c1ccc(S(=O)(=O)N2CCCCC2)cc1,-15%,16µM*,-16%,-16%,?,-9%,11%,16%,-1%
CCNC(=S)NS(=O)(=O)c1ccc(C)cc1,-9%,3.5µM*,0%,-12%,17%[38.3 µM],-3%,7%,12%,-1%
CCCN1CCC(=O)N(C(CSc2ccc(C)cc2)CC(C)C)CC1 (configuration not stated),·,-1%,·,·,·,·,·,·,·
Cc1ccnc2cc(Cl)c(Cl)cc12,-8%,·,·,0%,·,·,·,·,·
Clc1ccc(SCCOCCN2CCOCC2)cc1,·,18µM*,8%,·,9%[10.4 µM],25%,11%,-1%,11%
Cc1ccc(-n2c(=S)[nH]c3[nH]ncc3c2=O)cc1,·,16µM*,8%,·,27%,-1%,-3%,3%,-10%
O=C(Cc1c(F)cccc1Cl)NNC(=S)Nc1ccc(S(=O)(=O)Nc2ncccn2)cc1,·,14µM*,-14%,·,3%[10.4 µM],4%,20%,20%,27%
O=C(NCCc1nnc2n1CCN(Cc1cc3ccccc3o1)CC2)c1ccoc1,-11%,·,-28%,i,·,·,·,·,·
O=C(Nc1nc2ccccc2[nH]1)c1ccccc1OC(F)F,-7%,-18%,-39%,-2%,·,·,·,·,·
SMILES,Vaccinia Venus,Giardia FBPA inh-1,FMDV antiviral,VACV mCherry inh,Giardia growth,Mammal cell tox,Giardia FBPA inh-2,Rabbit FBPA inh,GAPDH coupling
COC(=O)C/C=N/N=C1/NC(=O)/C(=C/C(=O)O)S1,·,18µM*,0%,·,0%[10.4 µM],1%,-10%,-10%,-14%
O=C(C1CCC1)N(CCc1ccccc1)Cc1nc2ccccc2c(=O)[nH]1,-3%,0%,-26%,-2%,·,·,·,·,·
COc1ccc(/C(O)=C2\C(=O)C(=O)N(Cc3ccco3)C2c2cc(OC)ccc2OC)cc1 (configuration not stated),-18%,-25%,·,-3%,·,·,·,·,·
COc1cc(N=c2ssnc2Cl)cc(OC)c1,-7%,16µM*,40µM*,-12%,-3%[10.4 µM],-9%,-3%,-11%,16%
O=S(=O)(c1cccnc1)N1CCN(c2nc(-c3cccs3)nc3ccccc23)CC1,-18%,·,·,-26%,·,·,·,·,·
CC(=O)Nc1ccc(S(=O)(=O)N2CCN(Cc3cccc([N+](=O)[O-])c3)CC2)cc1,-5%,18µM*,?,-29%,-1%,-4%,6%,8%,12%
Cc1cc(C)nc(NN2C(=O)C=CC2=O)n1,·,5µM*,0%,·,?,-6%,1%,-1%,-1%
CCN(CC)c1ccc(/C=C/c2ccc3ccccc3n2)cc1,i,·,·,i,·,·,·,·,·
OCC1CCCC(n2cnc3c(=S)nc[nH]c32)O1 (configuration not stated),-7%,4µM*,-11%,i,8%[38.3 µM],17%,-3%,-1%,?
Cc1ccc(C2/C(=C(/O)c3ccc(Br)cc3)C(=O)C(=O)N2Cc2ccco2)o1 (configuration not stated),-15%,20µM*,21%,·,?,13%,-11%,-16%,-12%
CC(C(=O)Nc1cccc([N+](=O)[O-])c1)[n+]1ccccc1 (configuration not stated),·,16µM*,-1%,·,?,8%,5%,0%,17%
O=C(C1=NN[C@@H]2C(=O)N(c3cccc(F)c3)C(=O)[C@H]12)c1cnccn1,-8%,16µM*,7%,-16%,?,-9%,0%,6%,10%
Cn1c2ccccc2c2nnc(SCC(=O)Nc3cccc(C(=O)O)c3)nc21,·,17%,?,·,·,·,·,·,·
C=C/C(C)=C/CC1C(=C)CCC2C(C)(C(=O)O)CCCC12C (configuration not stated),-1%,11%,-12%,i,·,·,·,·,·
Cc1cc(-c2nnc(SCC(=O)Nc3ccccc3C(F)(F)F)n2N)n[nH]1,0%[7.34 µM],7%,-17%,i[7.34 µM],·,·,·,·,·
COc1ccc(CN2Cc3ccccc3OC(c3ccccc3OC)C2)cc1O (configuration not stated),-20%,·,-2%,-25%,·,·,·,·,·
CCN(CCNCC(O)COc1ccccc1C(C)C)c1cccc(C)c1 (configuration not stated),?,22µM*,-27%,?,12%,-26%,-5%,0%,-16%
O=S1(=O)CCC(NC(=S)N2CCCCCC2)C1 (configuration not stated),-3%,-8%,0%,i,·,·,·,·,·

# High-throughput results: PubChem, National Center for Advancing Translational Sciences (NCATS)
